A short description of the experiment: cytotoxicity in BJeHLT fibroblasts, dose response, counter-screen for Ras selective lethality project, BJeHLT cells, dry powder (AID 493052).

Molecules are shown by their SMILES. Measured potencies and affinities stand elsewhere. The source made the active and inactive calls.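 How the source made its calls: active means viability falls with dose and fitted half-maximal concentration is at most ten times the top valid dose; inconclusive means flat partial loss of 30 to 70 percent, or poor fit; inactive means flat within 30 percent, too weak, or rising signal.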

`CCC(=O)N(c1ccc(OC)c(Cl)c1)C(C(=O)NCCc1ccccc1)c1cccs1` (stereo not given): the result was inactive. On to `COc1ccc(N(C(=O)CSc2ncccn2)C(C(=O)NCCc2ccccc2)c2cccs2)cc1Cl` (stereo not given), for which the molecule was classed as inactive. Next, `COCC(=O)N(c1ccc(OC)c(Cl)c1)C(C(=O)NCCc1ccccc1)c1cccs1` (stereo not given): “inactive”; `O=C(c1[nH]ncc1[N+](=O)[O-])N1CCN(C(c2ccccc2)c2ccccc2)CC1`: “inactive”. Next, `COc1ccc(N(C(=O)CO)C(C(=O)NCCc2ccccc2)c2cccs2)cc1Cl` (stereo not given): “inactive”.

Values taken from PubChem BioAssay AID493052 (Broad Institute, 2011).
